A selection: hits, their analogues and other compounds. The true share with any hit is near 1.2%.
KCNH2 3.1 block: inhibitors of human KCNH2 3.1 potassium channel isoform | U2OS KCNH2 3.1, thallium flux FluxOr; stronger effect = lower value | activity change, % (tested at about 1.8 µM) | actives 0.95% (n = 340,000);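 active = maximum activity change below -70%; inconclusive = maximum activity change from -70% to -50%; inactive = maximum activity change above -50%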;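 note: thallium influx rate constant from kinetic fluorescence after stimulation buffer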
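Thallium flux read-out: FluxOr dye with Red40 quencher in HBSS/HEPES, 45 min at RT. Rate constants from kinetic reads were normalized to positive and negative DMSO controls. Cells: U2OS virally expressing the 3.1 isoform.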
hERG WT inh: KCNH2 (human, wildtype) channel inhibition. U2OS, BacMam KCNH2, thallium flux FluxOr; stronger effect = lower value. activity change, % at 1.84 µM. actives 0.37% (n = 340,000). Q12809;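 active = maximum activity change below -70%; inconclusive = maximum activity change between -70% and -50%; inactive = maximum activity change above -50%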
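U2OS cells transduced with wild-type KCNH2 virus are loaded with FluxOr dye for 45 min, and thallium flux is measured in kinetic reads before and after stimulation buffer. Rate constants are normalized to DMSO controls.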
KinaseGlo FLuc: counter-screen: inhibitors of Kinase-Glo firefly luciferase; Q27757; Kinase-Glo luciferase, ATP luminescence, 8 min; Potency, µM (series often up to 38.3 µM), for the others: at the highest dose activity change, negative = inhibition, usual class: inhibitors; actives 0.28% (n = 200,000); active = well fitted inhibition curve with a large enough effect; inconclusive = small, poorly fitted or top-dose-only effect; note: potency is the fitted concentration of half-maximal effect; nearly all actives have a fitted effect of over 60% in size
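Substrate mix (final 50 mM imidazole pH 7.2, 50 mM KCl, 7 mM MgCl2, 10 uM ATP, 0.01% Tween 20, 0.05% BSA) plus pin-tool compound, then Kinase-Glo detection mix; 8 min ambient, luminescence read.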
* hit, by the source's call; u = inconclusive; x = no result shown; ! = not active in a repeat; [ ] = remark or other dose. % is set by controls: 0 for no effect and ±100 for the full control effect.

SMILES | KCNH2 3.1 block | hERG WT inh | KinaseGlo FLuc
OC(Cc1nc2ccccc2[nH]1)c1ccccc1Cl (configuration not stated) | -74* | -10 | -9%
O=C1NC[C@H](Cc2ccccc2)N(CC2CCN(CCCC3CCCC3)CC2)C1=O | -80* | -130* | x
CNCC[C@H](Oc1ccccc1OC)c1ccccc1 | x | x | -3%
Cc1ccc2[nH]c(=O)c(CN(Cc3cccs3)S(=O)(=O)c3ccc4c(c3)OCCO4)cc2c1 | -120* | 3 | 0%
OCc1ccccc1O[C@H]1OC(CO)C(O)C(O)C1O (some centres not stated) | x | x | -3%
CCOC(=O)[C@H](O)[C@@H](O)c1cccc([C@H](O)[C@@H](O)C(=O)OCC)c1 | 0 | -12 | x
Nc1nc(CN2CCN(c3ccccc3F)CC2)nc(Nc2ccccc2)n1 | -27 | 25 | 0%
Cc1ccc(C2(C)NC(=O)N(CC(=O)N3c4ccccc4NC(=O)CC3C)C2=O)cc1 (configuration not stated) | 7 | 3 | x
COc1ccc(S(=O)(=O)NC(CCSC)C(=O)NC2CCCCC2)cc1 (configuration not stated) | 11 | -1 | 1%
COc1ccccc1N(C)S(=O)(=O)c1ccc(Cl)c(C(=O)NC2=NCCS2)c1 | -76* | 1 | 4%
Cc1cccc(N2CCN(CC(O)COc3ccc(Cl)cc3)CC2)c1 (configuration not stated) | -79* | 4 | x
Cc1ccc(C(=O)N/C(=C\c2cccs2)C(=O)NCCCN2CCOCC2)cc1 | -49 | -117* | x
COc1ccc(NC2CCCN(C(=O)CN3CCOC3=O)C2)cc1 (configuration not stated) | 8 | -7 | x
COc1ccc(C(CNC(=O)c2ccc(OCc3c(C)noc3C)cc2)N2CCCC2)cc1 (configuration not stated) | 8 | 12 | x
CCCCC(NC(=O)Cc1c(C)c2cc3c4c(oc3cc2oc1=O)CCCC4)C(=O)O (configuration not stated) | -3 | -151* | x
CC(=O)c1cccc(Nc2c3c(nc4ccccc24)CCC3)c1 | -19 | -3 | x
N#CCCn1c(=O)c(CCc2ccccc2)nc2cnc(Oc3cccc(Cl)c3)nc21 | x | x | -2%
O=C(OCc1nnc(-c2ccc(Cl)cc2)o1)c1ccncc1 | 28 | -9 | -9%
CC1CCCN(CCCOc2ccc(Br)cc2Cl)C1 (configuration not stated) | -105* | 33 | x
CCCN1C2CCCC1CC(NC(=O)Nc1cccc(C(C)=O)c1)C2 (configuration not stated) | 5 | 4 | 0%
COc1ccc(/C=N/NC(=O)c2ccncc2)cc1CN1CCN(c2ccc(F)cc2)CC1 | -90* | 18 | 0%
CN1C/C(=C/c2ccccc2[N+](=O)[O-])C(=O)/C(=C\c2ccccc2[N+](=O)[O-])C1 | -15 | 14 | x
COc1ccc(/C=C/C(=O)NCCc2ccc(OC)c(OC)c2)cc1 | -9 | -4 | -1%
COC(=O)CCC(=O)OC1(C)C(=O)C=C2C=C(CCCNC(=O)OC(C)(C)C)OC=C2C1=O (configuration not stated) | x | x | 0%
CCN(CC)CCOC(=O)CCc1cccc2ccccc12 | -7 | -11 | -1%
SMILES | KCNH2 3.1 block | hERG WT inh | KinaseGlo FLuc
CC(=O)Nc1sc(/C(C#N)=C\c2cccc(Cl)c2)nc1-c1ccc(C)cc1 | -70* | -46 | 1%
Cc1ccc(S(=O)(=O)CCC(=O)N2CCN(c3ccc([N+](=O)[O-])cc3)CC2)cc1 | -77* | -37 | x
C[C@H](O)[C@@H]1C(=O)N2CCc3c([nH]c4ccccc34)[C@@H]2C[C@@H]1N(C)C(=O)NC1CCCCC1 | -14 | -114* | x
CC(=O)c1cccc(NC(=O)CC2CCCC2)c1 | 3 | -5 | x
O=[N+]([O-])c1ccc(NCCNCCOc2nonc2-c2ccccc2)c([N+](=O)[O-])c1 | -93* | -46 | -1%
CC(C)(C)c1ccc(CN2C3=NCCCN3c3ccccc32)cc1 | -80* | 11 | -1%
O=C(COc1ccccc1Cl)NNC(=O)Cn1[nH]c(=O)c2ccccc2c1=O | 7 | 0 | x
Cc1cc(NC(=O)CCN2CCN(C)CC2)ccc1Br | 5 | 16 | x
CCCCc1nc2c(c3c1C[C@H](C)OC3)CN(C(=O)c1cc(I)ccc1F)CC2 | x | x | -3%[7.66 µM]
O=C(/C=C/c1ccccc1)Nc1ccc(N2CCCCC2)cc1 | -81* | 19 | -3%
COC(=O)c1cc(-c2ccc(S(=O)(=O)N3CCCCC3)cc2)c(C(F)(F)F)s1 | 29 | 0 | x
C[C@@H]1CCCCO[C@@H](CN(C)C(=O)Cc2ccccc2)[C@@H](C)CN([C@H](C)CO)C(=O)c2cc(NC(=O)C3CCCCC3)ccc2O1 | -44 | -11 | x
O=[N+]([O-])c1cccc2nc(-c3ccccc3)c(-c3ccccc3)nc12 | -108* | -132* | x
COc1ccc(-n2ccn3c(CCC(=O)N4CCN(c5cccc(C)c5C)CC4)nnc3c2=O)cc1 | -5 | 9 | x
NC(=O)NC1(C(=O)O)CCCC1 | -2 | -3 | x
NC(=O)c1cc(S(=O)(=O)NCc2cccs2)cs1 | -70* | -13 | x
Cc1ccc(C(=O)NC(=S)N2CC(C)OC(C)C2)cc1[N+](=O)[O-] (configuration not stated) | -91* | 2 | -1%
CCOc1ccc(S(=O)(=O)NCc2cccnc2)cc1C(C)C | -12 | 1 | x
N#Cc1ccc(OCC(=O)Nc2cc(S(=O)(=O)N3CCOCC3)ccc2N2CCCC2)cc1 | 0 | 11 | x
COc1c2c(c(C(=O)/C=C/C(C)=C/c3ccccc3)c3c1OCO3)CCN(C)C2 | x | x | -1%
Cc1cc(OCCCCCN2CCCC2)ccc1Cl | -86* | 75 | 0%
CN(C)c1ccc(C(=O)/C=C/c2cccnc2)cc1 | 13 | -14 | x
c1ccc(CSc2nc3ncncc3[nH]2)cc1 | 1 | 33 | x
CCn1c(C)nc2cc(-c3nc4n(n3)Cc3ccccc3-4)ccc21 | -3 | 3 | 2.2µM*
O=C1COc2ccc(C(=O)COC(=O)/C=C/c3ccc(Br)o3)cc2N1 | 0 | 5 | x
SMILES | KCNH2 3.1 block | hERG WT inh | KinaseGlo FLuc
COc1ccc(CCNC(=O)C23CN(Cc4ccccc4)CC2C(c2cccc([N+](=O)[O-])c2)=NO3)cc1 (configuration not stated) | 5 | -9 | 9%
CCCCN(CC)CCCNC(=O)c1cn(CC)c2ccc(S(=O)(=O)N3CCc4ccccc4C3)cc2c1=O | -20 | 1 | -3%
Cc1cccc(C)c1NC(=O)CN(C)S(=O)(=O)c1ccc(-c2ccc(=O)[nH]n2)s1 | -177* | 15 | x
CCOCc1c(C(=O)Nc2ccc3nc(N4CCOCC4)sc3c2)oc2ccccc12 | -23 | -14 | x
COCc1ccc(C(=O)N(C)CC2CCCN(CCc3ccc(OC)cc3)C2)o1 (configuration not stated) | -21 | 36 | x
Cc1cccc(NC(=O)/C(=C/c2cccc([N+](=O)[O-])c2)NC(=O)c2cccs2)c1 | -10 | 31 | 0%
Cc1cc(C)c2nc(N(CCCN(C)C)C(=O)C3=COCCO3)sc2c1 | -7 | 15 | x
O=C(NCCN1CCN(C(=O)c2ccc([N+](=O)[O-])cc2)CC1)C(=O)NCc1ccccc1 | -80* | 44 | x

Source: PubChem BioAssay
